In PubChem BioAssay (NCI) one finds growth data, which are given here for 13 molecules.

The structures appear in SMILES notation. The panel holds about 83,000 compounds, 20% with a hit somewhere; the sample as a whole holds those more often.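 Treatment: one concentration, 48 hours, 96-well format. Scoring: percent growth, with anything below 10 considered active.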 A number with no mark means an inactive call. Active and inactive are the calls of the source.

Among the test systems are DU-145 prostate; K-562 leukemia; MALME-3M melanoma; MDA-MB-231 breast; RXF 393 renal; SF-268 CNS; SF-295 CNS; SF-539 CNS; UACC-257 melanoma; M14 melanoma.
What all share (assay): NCI-60 one-dose screen, 48 h (100 = growth as untreated, 0 = no growth, -100 = all killed)
Details in all cases: 10 µM unless noted

`O=C1/C(=C/c2ccc(F)cc2)CN(Cc2cn(CCNc3ccnc4cc(Cl)ccc34)nn2)C/C1=C\c1ccc(F)cc1`: the growth with DU-145 prostate is 5.98% (active); with K-562 leukemia, 5.23% (active); in the experiment on MALME-3M melanoma it was -80.6% (active); in the experiment with MDA-MB-231 breast, -39.7% (active); in the experiment on RXF 393 renal, -97.2% (active); with SF-268 CNS, -80.2% (active). Moreover, the growth is -55.5% (active) in the experiment with SF-295 CNS, -78.5% (active) in the experiment with SF-539 CNS, -72.5% (active) with UACC-257 melanoma and -49.7% (active) in the experiment on M14 melanoma.
On to `COc1ccc(C2CC(c3cc(OC)c(OC)c(OC)c3)=NN2c2ccc(S(N)(=O)=O)cc2)cc1` (stereo not given), for which the growth in the experiment on DU-145 prostate was 85.7%; with K-562 leukemia it was 33.1%; with MALME-3M melanoma, 101%; in the experiment on MDA-MB-231 breast it was 51.3%; in the experiment on RXF 393 renal, 79.3%; with SF-268 CNS, 72.9%. Also, the growth was 55.2% in the experiment with SF-295 CNS, 77.8% in the experiment with SF-539 CNS, 73.7% with UACC-257 melanoma and 64.6% in the experiment on M14 melanoma.
With `Cc1oc2c(c1C(=O)N1CC[C@@H](N)C1)C(=O)c1c(c(O)c3ccccc3c1O)C2=O`, the growth in the experiment on DU-145 prostate was 24%; in the experiment on K-562 leukemia it was 3.82% (active); in the experiment on MALME-3M melanoma it was 53.2%; in the experiment on MDA-MB-231 breast, 35.2%; in the experiment on RXF 393 renal, 48.9%; in the experiment on SF-268 CNS, 16%. The growth in the experiment on SF-295 CNS is 29.9%; in the experiment with SF-539 CNS, 46.9%; in the experiment on UACC-257 melanoma, 74.8%; with M14 melanoma, 38.8%.
As to `Cc1cc(=O)c2c(C)ccc(C)c2[nH]1`, the growth is 115% with DU-145 prostate; 109% in the experiment with K-562 leukemia; 102% with MALME-3M melanoma; 99.3% in the experiment with MDA-MB-231 breast; 90.7% with RXF 393 renal; 96.8% with SF-268 CNS. Moreover, the growth was 91.4% with SF-295 CNS, 107% with SF-539 CNS, 80.5% in the experiment on UACC-257 melanoma and 97.8% in the experiment on M14 melanoma.
As for `c1ccc(-c2n(Cc3ccc4ccccc4c3)c3ccccc3[n+]2Cc2ccc3ccccc3c2)cc1`, the growth is 4.24% (active) with DU-145 prostate; -35.8% (active) in the experiment with K-562 leukemia; -57.5% (active) in the experiment on MALME-3M melanoma; -49.4% (active) in the experiment with MDA-MB-231 breast; -39.4% (active) in the experiment on RXF 393 renal; -61.9% (active) in the experiment on SF-268 CNS. Moreover, the growth in the experiment with SF-295 CNS was -47.1% (active); in the experiment with SF-539 CNS, -16.2% (active); in the experiment with UACC-257 melanoma, -21.4% (active); with M14 melanoma it was -75.8% (active).
As for `Cn1c(=O)c2c(-c3ccccc3F)n(-c3ccc4c(c3)OCO4)cc2n(C)c1=O`, the growth with DU-145 prostate is 110%; with K-562 leukemia, 78.7%; in the experiment on MALME-3M melanoma, 141%; with MDA-MB-231 breast, 77.1%; in the experiment on RXF 393 renal it was 83.3%; with SF-268 CNS, 97.4%. Also, the growth with SF-295 CNS is 87.9%; in the experiment with SF-539 CNS, 92.7%; in the experiment on UACC-257 melanoma, 117%; in the experiment with M14 melanoma, 117%.
As to `COc1ccc(NS(=O)(=O)c2ccc(-c3cnc(C4CC4)o3)cc2)cc1`, the growth was 81.2% in the experiment with DU-145 prostate; 22.8% with K-562 leukemia; 58.3% with MALME-3M melanoma; 69.7% with MDA-MB-231 breast; 83.9% in the experiment with RXF 393 renal; 73.2% in the experiment on SF-268 CNS. The growth in the experiment with SF-295 CNS was 50%; with SF-539 CNS, 65.2%; in the experiment on UACC-257 melanoma, 72.5%; in the experiment with M14 melanoma, 40.9%.
Regarding `Cc1nc2cc(Nc3nc(Nc4ccc(F)cc4)nc(N4CCN(C)CC4)n3)ccc2n1Cc1ccccc1`, the growth is 16.7% in the experiment on DU-145 prostate; 0.387% (active) in the experiment with K-562 leukemia; -83.4% (active) in the experiment with MALME-3M melanoma; -73.3% (active) in the experiment with MDA-MB-231 breast; -82.7% (active) in the experiment on RXF 393 renal; 14.6% in the experiment on SF-268 CNS. Also, the growth was -62.5% (active) in the experiment with SF-295 CNS, -95.9% (active) in the experiment on SF-539 CNS, -83.7% (active) with UACC-257 melanoma and -73% (active) in the experiment on M14 melanoma.
For `COc1cc(OCc2cccc(-c3ccc(C(O)c4nccs4)cc3)c2C)cc(OC)c1C=O` (stereo not given), the growth was 53.6% in the experiment on DU-145 prostate; 18% with K-562 leukemia; 7.88% (active) with MALME-3M melanoma; 54.5% in the experiment with MDA-MB-231 breast; 59.5% in the experiment with RXF 393 renal; 65% in the experiment with SF-268 CNS. The growth in the experiment with SF-295 CNS is 35.1%; in the experiment with SF-539 CNS it was 69.4%; in the experiment with UACC-257 melanoma, 13.3%; in the experiment with M14 melanoma it was 32%.
In the case of `CCN(CC)c1ccc2c(c1)OS(=O)(=O)N=C2`, the growth in the experiment with DU-145 prostate is 108%; in the experiment with K-562 leukemia, 101%; with MALME-3M melanoma, 98.1%; with MDA-MB-231 breast, 134%; with RXF 393 renal, 119%; with SF-268 CNS, 97.7%. Further, the growth in the experiment on SF-295 CNS is 99.4%; with SF-539 CNS, 99.9%; in the experiment with UACC-257 melanoma it was 103%; in the experiment with M14 melanoma, 98.6%.
`CCCCOC(=O)C1OC(Oc2ccc3c(C)cc(=O)oc3c2)[C@@H](OC(C)=O)C(OC(C)=O)C1OC(C)=O` (stereo not given in full): the growth in the experiment with DU-145 prostate was 104%; with K-562 leukemia, 106%; with MALME-3M melanoma, 89.1%; with MDA-MB-231 breast, 104%; with RXF 393 renal it was 106%; with SF-268 CNS, 97.4%. The growth with SF-295 CNS is 96.1%; in the experiment on SF-539 CNS it was 96%; with UACC-257 melanoma it was 93.9%; with M14 melanoma, 93.9%.
With `Cc1cc(=O)oc2c1ccc1oc(C(=O)c3ccccc3)c(C)c12`, the growth in the experiment with DU-145 prostate is 98.5%; in the experiment with K-562 leukemia it was 49.2%; in the experiment with MALME-3M melanoma, 113%; in the experiment with MDA-MB-231 breast, 76.3%; in the experiment on RXF 393 renal, 99.8%; with SF-268 CNS, 122%. The growth with SF-295 CNS was 55.8%; in the experiment on SF-539 CNS it was 92.5%; in the experiment with UACC-257 melanoma it was 100%; with M14 melanoma it was 77.2%.
Consider `COc1ccc(-n2ncc3c2ccc2cc(S(=O)(=O)c4ccccc4)c(=O)n(C)c23)cc1`, for which the growth with DU-145 prostate was 77.7%; with K-562 leukemia, 113%; in the experiment on MALME-3M melanoma it was 88.7%; in the experiment with MDA-MB-231 breast it was 74%; in the experiment with RXF 393 renal it was 67.9%; in the experiment with SF-268 CNS, 69.2%. The growth was 96.5% in the experiment with SF-295 CNS, 63.7% in the experiment with SF-539 CNS, 92.9% with UACC-257 melanoma and 92.8% with M14 melanoma.
